BioA inh = M. tuberculosis BioA enzyme inhibitors, primary screen, biochemical, plate reader, single point, HTS. 7,8-diaminopelargonic acid synthase BioA (Mycobacterium tuberculosis). 360,000 tested, 0.096% active. AID 602481, 2012. inhibition, % at 9.99 µM. purified M. tuberculosis BioA enzyme; in the data active means inhibition above about 40%
Vc quorum ag = inducers of Vibrio cholerae quorum light production without autoinducers, primary screen, BH1578 luxS cqsA deficient, single point; V. cholerae BH1578 lux reporter, luminescence, 6 h; activation, % at 18.7 µM; 350,000 tested, 0.16% active; in the data active means activation mostly above about 9.7%, no sharp cut-off
GDH-TPI counter-1 = GDH-TPI coupling enzyme inhibitors, primary screen, artefact control for M. tuberculosis FBA inhibitor project, biochemical, absorbance, full deck. 360,000 tested, 1.2% active. GDH-TPI coupled enzyme counterscreen, NADH absorbance. AID 588335, 2011. inhibition, % at 4.8 µM; in the data active means inhibition above about 30%;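 further: 0% = DMSO wells and 100% = wells lacking the enzyme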
FBA Mtb inh = Mtb FBA enzyme inhibitors, primary screen, biochemical, fluorescence, strain H37Rv; purified M. tuberculosis FBA, fluorescence read-out; inhibition, % at 1 µM; 360,000 tested, 2.3% active;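 further: 0% = vehicle and 100% = reference inhibitor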
Target sequence (P9WQA3 whole entry, looked up): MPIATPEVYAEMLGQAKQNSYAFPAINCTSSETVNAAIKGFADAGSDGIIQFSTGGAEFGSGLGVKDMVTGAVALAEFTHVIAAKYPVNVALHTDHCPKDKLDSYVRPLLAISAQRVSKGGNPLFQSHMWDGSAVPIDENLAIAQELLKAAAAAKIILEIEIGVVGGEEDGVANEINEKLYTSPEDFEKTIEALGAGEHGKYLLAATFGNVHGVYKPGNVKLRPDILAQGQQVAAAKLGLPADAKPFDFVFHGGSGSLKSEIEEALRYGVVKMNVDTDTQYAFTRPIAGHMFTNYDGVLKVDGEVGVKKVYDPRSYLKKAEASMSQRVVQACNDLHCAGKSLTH
Mtb FBA confirm = M. tuberculosis aldolase blockers, biochemical, fluorescence, strain H37Rv, confirmation. shares compounds with FBA Mtb inh. purified M. tuberculosis FBA, fluorescence read-out. inhibition, % at 1 µM. 5,600 tested, 78% active. AID 651616, 2012;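 further: 0% = vehicle wells and 100% = reference inhibitor wells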
GDH-TPI counter-2 = GDH-TPI coupling enzyme inhibitors, artefact control for M. tuberculosis FBA inhibitor project, biochemical, fluorescence, high throughput. 5,600 tested, 81% active. GDH-TPI coupled enzyme counterscreen. shares compounds with FBA Mtb inh. AID 652141, 2013. inhibition, % at 1 µM; in the data active means inhibition above about 10%
Active calls of the source: *; i = inactive; / = no result given; + = active, no number. An excerpt weighted towards active compounds, which were near 3% of everything screened. Unless noted, no stated cut-off is given here; in the data, active means inhibition above about 27%; inactive means the rest.

SMILES	BioA inh	Vc quorum ag	GDH-TPI counter-1	FBA Mtb inh	Mtb FBA confirm	GDH-TPI counter-2
CCCN(C)C[C@H]1Oc2ncc(C#CC3CC3)cc2C(=O)N([C@@H](C)CO)C[C@@H]1C	-2	/	/	/	/	/
CC(=O)N(C(C)=O)c1ncc2c([nH]c3ccccc32)c1C#N	0	-7	11	38*	+	189*
C[C@H](NC(=O)[C@H]1[C@H](CO)[C@H]2Cn3c(cccc3=O)[C@@H]1N2Cc1cccnc1)c1ccccc1	0	/	/	/	/	/
CC(C)CC#Cc1cnc2c(c1)C(=O)N([C@H](C)CO)C[C@@H](C)[C@@H](CN(C)Cc1ccccn1)O2	-2	/	/	/	/	/
COc1ccc(-c2nc3cnccn3c2NCc2ccccc2)cc1SC1CCCCC1	-1	0	-8	20	/	/
CC1CC(NC(=O)c2cc3c(=O)n4ccccc4nc3n2C)CC(C)(C)C1 (stereo unspecified)	0	0	7	72*	71*	62*
CCCc1cc(=O)oc2cc(C)cc(OCC(=O)NCCCN3CCOCC3)c12	1	-1	7	73*	25	30*
Cc1nn(C)cc1NC(=O)C[C@H]1CC[C@@H]2[C@@H](COc3ccc(NC(=O)NC(C)C)cc3C(=O)N2C)O1	12	/	/	/	/	/
CCOC(=O)c1c(-c2ccccc2)nc2ccccn12	1	i	1	0	/	/
Cc1c(C)c2ccc(OCC(=O)NCCCn3ccnc3)cc2oc1=O	0	0	13	62*	195*	138*
CC(=O)COc1cc(C)cc2oc(=O)c(C)c(C)c12	-1	-1	15	38*	+	+
C[C@H](CO)N1C[C@H](C)[C@H](CN(C)C)Oc2ncc(-c3ccc(F)cc3)cc2C1=O	-4	/	/	/	/	/
CC=Cc1ccc2n(c1=O)C[C@@H]1[C@@H](CO)[C@H](C(=O)NCC3CC3)N(Cc3nccs3)[C@H]21 (mixture of isomers)	-2	/	/	/	/	/
Cc1cccc(NS(=O)(=O)c2ccccc2)n1	0	0	2	29*	69*	59*
Cc1cc(C)c2c(n1)nn1c(C)c(CCC(=O)NCc3ccco3)c(C)nc21	1	1	2	30*	71*	48*
CC(C)NC(=O)N(C)C[C@@H]1Oc2c(NC(=O)C3CCCCC3)cccc2C(=O)N([C@@H](C)CO)C[C@H]1C	-1	/	/	/	/	/
O=C(NCCN1CCOCC1)c1cc(-c2ccc(Cl)s2)nc2ccccc12	-3	-1	21	93*	148*	116*
COCCOCCn1c(/C=C/c2ccccc2)nc2ccccc21	/	1	15	28*	-4	-4
C[C@H]1CN([C@@H](C)CO)C(=O)c2cccc(N(C)C)c2O[C@@H]1CN(C)S(=O)(=O)c1cn(C)cn1	-2	/	/	/	/	/
CC(=O)N(C)C[C@H]1Oc2ncc(C#Cc3ccccn3)cc2C(=O)N([C@H](C)CO)C[C@H]1C	8	/	/	/	/	/
O=C(Nc1ccc2oc(-c3cccnc3)nc2c1)c1ccco1	/	i	4	29*	-2	-6
CCC(=O)Nc1ccc2c(c1)C(=O)N(C)C[C@@H](OC)[C@H](C)CN(Cc1cc(-c3ccccc3)on1)[C@H](C)CO2	4	/	/	/	/	/
C[C@@H]1CCCCO[C@@H](CN(C)C(=O)CCCN(C)C)[C@@H](C)CN([C@H](C)CO)C(=O)c2cc(NC(=O)c3ccccc3)ccc2O1	-1	/	/	/	/	/
COc1ccc2[nH]c(C(=O)NCc3ccccc3)cc2c1	/	0	11	56*	64*	46*
COc1ccc(NC(=O)Nc2ccc3c(c2)C(=O)N([C@H](C)CO)C[C@H](C)[C@H](CN(C)CC2CC2)OCCCC[C@@H](C)O3)cc1	0	/	/	/	/	/
SMILES	BioA inh	Vc quorum ag	GDH-TPI counter-1	FBA Mtb inh	Mtb FBA confirm	GDH-TPI counter-2
CN(CC(=O)Nc1cccc(F)c1)C(=O)c1cc(-c2ccccc2)nc2ccccc12	-5	1	3	4	/	/
CCOc1ccccc1CNC(=O)c1ccc2c(c1)N(CC)CCS2	0	0	14	74*	26	21*
OC(c1ccc(Cl)c(F)c1)c1ncc(-c2cccc3ccccc23)[nH]1 (stereo unspecified)	0	i	3	20	/	/
COc1ncccc1-c1cnc2cccnn12	0	-1	7	92*	117*	100*
CN1CCN(C(=O)CCN2C(=O)S/C(=C/c3ccc(Cl)cc3)C2=O)CC1	/	i	22	0	/	/
COc1ccccc1NC(=O)CCCCCN1C(=O)c2cccc3cccc(c23)C1=O	1	-1	9	2	/	/
O=C(c1cccn2c(=O)c3cc(Cl)ccc3nc12)N1CCC2(CC1)OCCO2	1	0	21	34*	46*	39*
COc1ccc(-c2cnc3c(c2)C(=O)N([C@H](C)CO)C[C@@H](C)[C@@H](CN(C)Cc2ccc(C(=O)O)cc2)O3)cc1	1	/	/	/	/	/
Cc1nc(Cn2c3ccc(NC(=S)NC4CCCCC4)cc3c(=O)n2C)cs1	3	-5	12	28*	73*	49*
Cc1ccc(C)c(N(C)C(=O)c2cc3c(=O)[nH]c4ccc(C)cc4c3s2)c1	/	2	12	0	/	/
Clc1ccc(C2=C3CCCCn4c(-c5ccccc5)c[n+](c43)C2)cc1	4	0	11	11	/	/
c1ccc(-c2nc3ccccn3c2-c2ccccc2)cc1	/	0	16	29*	0	-3
O=C(Nc1ccccc1)c1cc2ccccc2o1	6	i	6	-4	/	/
Clc1cc2c(cc1/C=N/Nc1nc(N3CCOCC3)nc(N3CCOCC3)n1)OCO2	/	i	8	-9	/	/
COCCNC(=S)N/N=C/c1ccc(OCc2ccc(C(=O)OC)cc2)cc1	/	0	20	-2	/	/
CCCn1c(-c2ccc(OC)cc2)nc2nc3ccccc3nc21	0	-4	43*	42*	98*	79*
COc1cc2nc(Nc3ccc(C)c(C)c3)nc(N)c2cc1OC	/	i	-6	5	/	/
CN1CCc2c(C#N)c(Cl)nc(Cl)c2C1	/	/	13	68*	4	-2
